Compound activity (PubChem BioAssay)
This is one part of a sample in which hits are shown more often than they occur.
DT40 TDP1 CPT – qHTS for Inhibitors of human tyrosyl-DNA phosphodiesterase 1 (TDP1): qHTS in cells in presence of CPT; chicken DT40 Tdp1-/-;hTDP1 cells + 20 nM CPT, ATP luminescence, 48 h; Potency, µM (series often up to 46.2 µM), inactives show at the top dose activity change, negative = growth inhibition, usual class: inhibitors; hit rate 12% among 420,000; AID 686979, 2013; note: potency is the fitted concentration of half-maximal effect; nearly all actives have a fitted effect of over 55% in size
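Chicken DT40 Tdp1-/- cells stably complemented with human TDP1 were seeded at 400 cells/well in medium containing 20 nM camptothecin, exposed to pin-transferred compounds, and grown at 37 °C for at least 48 hr. Viability was read as ATP luminescence.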
ALOX12 inh – Primary qHTS assay for inhibitors of human arachidonate 12S-lipoxygenase (ALOX12): Round 2; hit rate 1.1% among 580,000; Potency, µM (series often up to 108 µM), without a hit: top-dose activity change, negative = inhibition, actives largely listed as inhibitors; purified 12hLO, xylenol orange hydroperoxide absorbance; note: potency is the fitted concentration of half-maximal effect
Target sequence (P18054 whole entry, looked up): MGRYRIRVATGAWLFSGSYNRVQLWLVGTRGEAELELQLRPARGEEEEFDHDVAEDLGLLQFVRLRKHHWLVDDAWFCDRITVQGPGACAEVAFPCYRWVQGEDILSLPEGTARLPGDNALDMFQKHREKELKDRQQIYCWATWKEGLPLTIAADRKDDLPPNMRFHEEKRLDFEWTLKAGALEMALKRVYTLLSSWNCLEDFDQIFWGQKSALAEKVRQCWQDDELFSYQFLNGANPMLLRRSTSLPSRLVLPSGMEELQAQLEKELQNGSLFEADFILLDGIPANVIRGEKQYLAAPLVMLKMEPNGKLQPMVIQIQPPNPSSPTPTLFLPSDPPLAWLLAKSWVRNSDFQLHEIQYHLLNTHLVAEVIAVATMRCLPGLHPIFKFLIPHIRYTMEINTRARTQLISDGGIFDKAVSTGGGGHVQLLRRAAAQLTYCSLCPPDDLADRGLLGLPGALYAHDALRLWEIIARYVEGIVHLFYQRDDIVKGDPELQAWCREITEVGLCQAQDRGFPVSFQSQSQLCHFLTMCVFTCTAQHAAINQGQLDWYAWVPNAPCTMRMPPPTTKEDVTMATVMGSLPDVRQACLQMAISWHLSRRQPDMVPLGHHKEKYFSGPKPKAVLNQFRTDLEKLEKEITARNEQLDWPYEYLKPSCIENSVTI
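Purified human 12hLO (150 nM final) in 25 mM Hepes, 0.01% Triton X-100, pH 7.0 was preincubated 15 min at room temperature with compound. Then 40 uM arachidonic acid was added, 30 min. Hydroperoxide was read by Fe-XO absorbance ratio 573/405 nm.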
TDP1 cell noCPT – qHTS for Inhibitors of human tyrosyl-DNA phosphodiesterase 1 (TDP1): qHTS in cells in absence of CPT | DT40 Tdp1-/- hTDP1 cells, no CPT, ATP luminescence, 48 h | hit rate 15% among 420,000 | Potency, µM (highest dose often 46.2 µM), without a hit: at the highest dose activity change, negative = growth inhibition, most hits filed as inhibitors; note: potency is the fitted concentration of half-maximal effect; nearly all actives have a fitted effect of over 55% in size
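Chicken DT40 Tdp1-/- cells stably complemented with human TDP1 were seeded at 400 cells/well with DMSO in place of 20 nM camptothecin. After compound pinning, cells grew at least 48 hr at 37 °C; viability read by CellTiter-Glo luminescence.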
HT1080 IDH1KD tx – qHTS for induction of synthetic lethality in tumor cells producing 2HG: qHTS for the HT-1080-IDH1KD cell line. Potency, µM (highest dose often 46.1 µM), for inactives: top-dose activity, negative = toxicity, usual class: cytotoxic. hit rate 2% among 360,000. HT-1080 IDH1 knockdown viability, ATP luminescence, 48 h;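 note: potency is the fitted concentration of half-maximal effect; 0% = DMSO wells and -100% = cell-free medium wells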
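Using the IDH1-knockdown HT-1080 line run in the same batch and compound series as the NT line, viability after 48 h at 37 °C was determined by CellTiter-Glo luminescence and expressed as % activity.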
IL-1B inflam inh – qHTS for Inhibitors of Inflammasome Signaling: IL-1-beta AlphaLISA Primary Screen; THP-1 LPS/ATP IL-1B secretion, AlphaLISA, 16 h; stronger effect = lower value; activity change, % at 57.5 µM; hit rate 4.7% among 360,000; in the data active = activity change below about -50%; inconclusive = mostly about -30% to -49%
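THP-1 cells pretreated 1 hr with compounds (up to 57.5 uM final), then stimulated with LPS (250 ng/mL final) plus ATP (1.25 mM final); secreted IL-1B measured by AlphaLISA after 16 hr, decreased signal indicating inhibition.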
HT1080NT lethal – qHTS for induction of synthetic lethality in tumor cells producing 2HG: qHTS for the HT-1080-NT fibrosarcoma cell line; HT-1080-NT fibrosarcoma viability, CellTiter-Glo ATP luminescence, 48 h; Potency, µM (series often up to 46.1 µM), without a hit: top-dose activity, negative = less viability, hits mostly cytotoxic; hit rate 1.6% among 360,000;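 note: NT is the 2HG producing partner of a matched IDH1 knockdown line; potency is the fitted concentration of half-maximal effect; 0% = DMSO-treated cells and -100% = media-only wells without cells; nearly all actives have a fitted effect of over 55% in size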
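Compounds were tested in concentration-response format on HT-1080-NT cells for 48 hours at 37 degrees C. Cell viability came from CellTiter-Glo luminescence; curves were classified by r2, response magnitude and activity.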
Numbers without * were called inactive; [ ] = another dose, or the depositor's remark. Unless noted, calls come from the whole dose curve; as a rule, active = well fitted curve in the direction sought with a large enough effect; inconclusive = small, poorly fitted or top-dose-only effect, or another doubt; inactive = no such curve, though single readings can be large; an effect the other way counts as inactive or inconclusive. Unless noted, % is set by controls: 0 for no effect and ±100 for the full control effect.

For Cc1ccc(-c2ccc(=O)n(Cc3noc(C(=O)NCCc4cccs4)n3)n2)cc1 the results were ALOX12 inh 5.8%.
Cc1ccc(NNC(=O)c2cc(C(C)(C)C)nn2Cc2ccccc2)cc1 was read as DT40 TDP1 CPT -18.4%, ALOX12 inh inconclusive, TDP1 cell noCPT inconclusive, HT1080 IDH1KD tx -10.5%, IL-1B inflam inh inconclusive and HT1080NT lethal -7.7%.
Screening COc1cccc(C(=O)NC(c2ccc(Cl)cc2)c2cc(Cl)c3cccnc3c2O)c1 (stereo not given) returned DT40 TDP1 CPT 8.2µM*, ALOX12 inh -20.9% and TDP1 cell noCPT 5.8µM*.
CC(=O)OC1CC(C)(C)N(OC(=O)c2ccccc2)C(C)(C)C1 was read as DT40 TDP1 CPT inconclusive, ALOX12 inh 0.0%, TDP1 cell noCPT 20.6µM*, HT1080 IDH1KD tx 0.5%, IL-1B inflam inh -25.8 and HT1080NT lethal -0.1%.
For COc1ccc(CNC(=O)CCCc2nnc3n(CCC(C)C)c(=O)c4sccc4n23)cc1 the results were DT40 TDP1 CPT 18.4µM*, ALOX12 inh 0.0% and TDP1 cell noCPT 18.4µM*.
Screening Cc1ccc(C)c(-n2cc(CNCCCn3cccn3)c(-c3ccccc3)n2)c1 returned DT40 TDP1 CPT 23.1µM*, ALOX12 inh 0.0%, TDP1 cell noCPT 20.6µM*, HT1080 IDH1KD tx inconclusive, IL-1B inflam inh inconclusive and HT1080NT lethal 20.6µM*.
For CCc1cccc(C)c1Nc1nn2c(=O)c3ccccc3nc2s1 the results were DT40 TDP1 CPT 11.6µM*, ALOX12 inh inconclusive and TDP1 cell noCPT 23.1µM*.
COc1cccc(-c2ccc(C3=CC(=O)CC(C)(C)C3=O)cc2)c1OC was read as DT40 TDP1 CPT inconclusive, ALOX12 inh inconclusive, TDP1 cell noCPT 20.6µM*, HT1080 IDH1KD tx -1.4%, IL-1B inflam inh -4.5 and HT1080NT lethal 1.7%.
For O=C(Nc1ccc(O)cc1)c1cc(-c2ccncc2)nc2ccccc12 the results were ALOX12 inh 0.7%.
For CCCc1ccc2oc(C(=O)N(CC)Cc3ccncc3)c(C)c2c1 the results were ALOX12 inh 87.6%.
Cc1cc2c(cc1C(=O)N1C[C@@H](C)[C@](O)(C3CCC3)C1)OCCO2 was read as ALOX12 inh 37.5%.
For O=C1NC[C@H](c2ccccc2)OC(=O)[C@@H](Cc2ccc(F)cc2)CC/C=C/C[C@@H]1CC(=O)N(CCO)Cc1ccccc1 the results were DT40 TDP1 CPT inconclusive, ALOX12 inh -4.0%, TDP1 cell noCPT 23.1µM*, IL-1B inflam inh -21.7 and HT1080NT lethal -25.5%.
Screening N#C/C(=C\c1cccnc1)C(=O)Nc1cccc2ccccc12 returned DT40 TDP1 CPT inconclusive, ALOX12 inh inconclusive, TDP1 cell noCPT inconclusive, HT1080 IDH1KD tx 20.6µM*, IL-1B inflam inh inconclusive and HT1080NT lethal inconclusive.
For COCCN(CCOC)CC(=O)OC the results were ALOX12 inh -57.3%.
For COc1ccc(-n2ccnc2CN2CCCC(CO)(Cc3cccc(OC)c3)C2)cc1 (stereo not given) the results were DT40 TDP1 CPT inconclusive, ALOX12 inh -13.8%, TDP1 cell noCPT 25.9µM*, HT1080 IDH1KD tx -5.2%, IL-1B inflam inh 2.2 and HT1080NT lethal -23.6%.
Screening C=CCN([C@@H](CC(C)C)C(=O)OC)S(=O)(=O)N(CC=C)[C@@H](CC(C)C)C(=O)OC returned DT40 TDP1 CPT inconclusive, ALOX12 inh 2.5%, TDP1 cell noCPT 17.8µM*, HT1080 IDH1KD tx -6.6%, IL-1B inflam inh 36.4 and HT1080NT lethal 7.6%.
COCC(=O)NC[C@H]1O[C@@H](CC(=O)N(C)Cc2ccccc2)[C@H](O)[C@@H]1O was read as ALOX12 inh -4.8%[176 µM].
For CCOC(=O)C1CCN(C(=O)CC(C)S(=O)(=O)c2ccc3c(c2)NC(=O)CO3)CC1 (stereo not given) the results were DT40 TDP1 CPT -4.4%, ALOX12 inh 3.6%, TDP1 cell noCPT 12.5%, HT1080 IDH1KD tx -3.7%, IL-1B inflam inh 19.8 and HT1080NT lethal -1.8%.
Cc1cc(C(F)(F)F)nc2ccccc12 was read as ALOX12 inh 22.8%.
Cc1cccc(NC(=S)N/N=C2/CCCC(C)C2)c1 (stereo not given) was read as ALOX12 inh 35.5µM*.
CCOc1ccc(-c2nc(SCC(=O)Nc3ccc4c(c3)OCO4)c(-c3ccc(F)cc3)[nH]2)cc1 was read as DT40 TDP1 CPT -18.6%, ALOX12 inh 1.5% and TDP1 cell noCPT inconclusive.
c1csc(-c2nc(N3CCOCC3)c3ccccc3n2)c1 was read as DT40 TDP1 CPT inconclusive, ALOX12 inh 13.8%, TDP1 cell noCPT inconclusive, HT1080 IDH1KD tx -20.8%, IL-1B inflam inh -16.8 and HT1080NT lethal -20.4%.
For CC(C)c1ccc(/C=C/C(=O)NC(=S)Nc2ccc(CN3CCOCC3)cc2)cc1 the results were DT40 TDP1 CPT 9.2µM*, ALOX12 inh 39.8µM*, TDP1 cell noCPT 18.4µM*, HT1080 IDH1KD tx inconclusive, IL-1B inflam inh -65.4* and HT1080NT lethal inconclusive.
For Nc1ccc(-c2nc3ccccc3[nH]2)cc1 the results were DT40 TDP1 CPT -5.4%, ALOX12 inh 5.6%, TDP1 cell noCPT -19.7%, HT1080 IDH1KD tx 0.6%, IL-1B inflam inh -4.7 and HT1080NT lethal 2.4%.
